Assay outcomes (PubChem)
TexasRed autofl: compounds fluorescent in Texas Red spectral region; Compound fluorescence, Texas Red channel, 547/618 nm; active compounds read high; max dye-equivalent concentration, M; 59,000 compounds, 0.06% hits; AID 587; in the data active = max dye-equivalent concentration above about 10 nM; inconclusive = between about 1.1 nM and that limit
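Texas Red-region profiling: compounds in 100 mM Tris pH 8.0 were read at 547/618 nm after 15 min at room temperature. Intensities were normalized against a six-point Texas Red standard series to give dye-equivalent concentration.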
A488 fluor: A488 region autofluorescence; compound autofluorescence, A488 spectral region, dye equivalency; Compound Type: qHTS ECL - MLSMR; max dye equivalency, M; 59,000 compounds, 0.1% hits; AID 591
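Spectroscopic profiling in the A488 region: compounds in pH 8.0 Tris (100 mM), 15 min RT, CCD imaging with 480 nm excitation and 540 nm emission; responses normalized against A488 dye standards.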
Fluorescein autfl: compound autofluorescence in fluorescein spectral region. max fluorescein-equivalent concentration, M. AID 593. 59,000 compounds, 0.91% hits. Compound autofluorescence, 480/540 nm, fluorescein-equivalent; active compounds read high; in the data active = max fluorescein-equivalent concentration above about 10 nM; inconclusive = between about 1.1 nM and that limit
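Fluorescein stocks ranging 3 mM down to 300 nM, plus DMSO blanks, were pinned alongside compounds to build a per-plate standard curve. Buffer: 100 mM Tris, pH 8.0. Incubation 15 min, room temperature; filters 480/540 nm.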
A647 fluor: A647 region autofluorescence; Compound fluorescence, A647 channel (570/671 nm), Tris buffer; max dye-equivalent concentration, M; 59,000 tested, under 10 active
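Each compound's intrinsic fluorescence at 570 nm excitation and 671 nm emission is measured across its concentration series in 100 mM Tris, pH 8.0, after 15 min at room temperature, and reported relative to an A647 curve.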
Resorufin autofl: compounds fluorescent in resorufin spectral region. max dye-equivalent concentration, M. Compound fluorescence, resorufin region 547/598 nm, buffer; active compounds read high. 59,000 compounds, 0.04% hits
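Compounds in 100 mM Tris buffer, pH 8.0, incubated 15 min at room temperature, then read with 547 nm excitation and 598 nm emission filters. Fluorescence was converted to dye-equivalent concentration using an on-plate six-point resorufin standard curve.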
Rhodamine fluor: compound fluoresces in the rhodamine spectral region; Rhodamine-region fluorescence, 547/598 nm, Tris buffer; active compounds read high; max dye-equivalent concentration, M; 59,000 compounds, 0.05% hits; in the data active = max dye-equivalent concentration above about 11 nM; inconclusive = between about 1.1 nM and that limit
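Steps: pin-transfer compounds into pH 8.0 Tris (100 mM), hold 15 min at room temperature, image with a 547/598 nm filter pair, and convert intensities to rhodamine-equivalent concentration using a six-point on-plate rhodamine series.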
Large screens that a line does not name were inactive; ! = not active in a repeat. Compounds with a hit are over-represented: about 0.96% of the library has one in this group of screens. Unless noted, the rule behind the calls is not given here.

C=C(C)CN(CC#N)CC(=C)C	none
N#C[C@@H](Cc1ccc(O)c(O)c1)C(=O)N1CCc2ccccc21	Fluorescein autfl inconclusive
COc1ccc(OC)c(C2C3CN(C(C)C)CC=C3C(C#N)=C(N)C2(C#N)C#N)c1 (stereo not drawn)	Fluorescein autfl 3.2e-08M
CCCN1CC=C2C(C#N)=C(N)C(C#N)(C#N)C(c3cccc(OC)c3OC)C2C1 (stereo not drawn)	A488 fluor inconclusive, Fluorescein autfl 5.3e-08M
CCOC(=O)N1CC=C2C(C#N)=C(N)C(C#N)(C#N)[C@H](c3ccc(OCC)c(OCC)c3)[C@H]2C1	none
O=C(CN1C(=O)c2cccc3cccc1c23)N1CCN(c2ccccc2)CC1	none
CC(C)[C@@H]1O[C@H](/C=C\c2ccccc2)OCC1(C)C	Fluorescein autfl inconclusive
Cc1ccc(/C=c2\sc3nc(-c4cccs4)nn3c2=O)o1	TexasRed autofl inconclusive, Fluorescein autfl 1.29e-08M
CCCOc1ccc(/C=c2\sc3nc(-c4ccco4)nn3c2=O)cc1OCC	A488 fluor inconclusive, Fluorescein autfl 3.25e-08M
CCNc1c2c3c(cccc3n(C)c1=O)C(=O)c1ccccc1-2	TexasRed autofl inconclusive, A488 fluor 1.4e-07M, Fluorescein autfl 2.5e-06M, Resorufin autofl inconclusive, Rhodamine fluor 1.2e-08M
CN(Cc1cc(C(C)(C)C)cc(Br)c1O)Cc1cc(C(C)(C)C)cc(Br)c1O	none
CC[C@H](C)C(=O)O[C@@H]1C[C@H](C)C=C2C=C[C@H](C)[C@@H](CC[C@H]3C[C@@H](O)CC(=O)O3)[C@H]21	Fluorescein autfl inconclusive
CN(C)c1ccc(C2C=C(c3ccc(Cl)cc3OC(F)F)Nc3ncnn32)cc1 (stereo not drawn)	Fluorescein autfl 1.49e-08M
CN1C2C=C3C(C#N)=C(N)C(C#N)(C#N)[C@@H](c4ccsc4)[C@@H]3C1CC2 (stereo partly drawn)	TexasRed autofl inconclusive
CCOC(=O)c1c(C)[nH]c(C)c1C(=O)Cn1nnc(-c2ccccc2C)n1	Fluorescein autfl 1e-08M
CC1C2C(c3ccccc3)N(C)C(=O)N(C)C2N(C)C(=O)N1C (stereo not drawn)	Fluorescein autfl 1.5e-08M
Cc1ccc(C2C3CN(C(C)C)CC=C3C(C#N)=C(N)C2(C#N)C#N)cc1 (stereo not drawn)	A488 fluor inconclusive, Fluorescein autfl 1e-07M
CCCC[C@]1(C2CCCC2)Cc2cc(OCC(=O)O)c(Cl)c(Cl)c2C1=O	Fluorescein autfl inconclusive
CCOC(=O)N1CC=C2C(C#N)=C(N)C(C#N)(C#N)[C@H](c3ccccc3OCC)[C@H]2C1	TexasRed autofl inconclusive, Fluorescein autfl inconclusive
CN(CCO)C(=O)c1cccc2c1-c1ccccc1C2=O	none
COc1cc([C@@H]2Oc3cc([C@H]4Oc5cc(O)cc(O)c5C(=O)[C@H]4O)ccc3O[C@H]2CO)ccc1O	Fluorescein autfl inconclusive
CN1[C@@H]2CC[C@H]1CC(OC(=O)[C@@H](CO)c1ccccc1)C2 (stereo partly drawn)	TexasRed autofl inconclusive, Fluorescein autfl 3e-08M!
CN1CC=C2C(C#N)=C(N)C(C#N)(C#N)C(CCc3ccccc3)C2C1 (stereo not drawn)	TexasRed autofl inconclusive, A488 fluor inconclusive, Fluorescein autfl 4.33e-08M
CCOC(=O)N1CC=C2C(C#N)=C(N)C(C#N)(C#N)[C@H](c3ccc(OC(C)C)c(OCC)c3)[C@H]2C1	none
C=C1CC[C@@H]2[C@](C)(CC[C@@H](O)[C@]2(C)CO)[C@@H]1C/C=C1/C(=O)OC[C@H]1O	none
CCOC(=O)N1CC=C2C(C#N)=C(N)C(C#N)(C#N)[C@H](c3ccsc3)[C@H]2C1	TexasRed autofl inconclusive, Fluorescein autfl inconclusive
C=C1C[C@@]23C[C@]1(O)CC[C@@H]2[C@]12C=C[C@@H](O)[C@@](C)(C(=O)O1)[C@@H]2[C@@H]3C(=O)O	none
COc1ccccc1CNc1ccnc(-c2ccc(N(C)C)cc2)n1	Fluorescein autfl inconclusive
Nc1nonc1C(=O)NCCN=Cc1cc(Cc2ccccc2)cc(Br)c1O	Fluorescein autfl 2e-08M
CCN1CC=C2C(C#N)=C(N)C(C#N)(C#N)[C@H](c3cccc(OC)c3OC)[C@H]2C1	A488 fluor inconclusive, Fluorescein autfl 9.63e-08M
N#Cc1c(N)sc(=S)c2c1CCCC2	TexasRed autofl inconclusive, A488 fluor inconclusive, Fluorescein autfl 6.8e-08M
CC(=O)c1c[nH]c2ccc(C)cc2c1=O	Fluorescein autfl inconclusive
